ATXN2 expr inh – ATXN2 expression inhibition; HEK-293 ATXN2-luciferase reporter, luminescence, 24 h; hit rate 0.72% among 360,000; Potency, µM (top dose mostly 57 µM), inactives show top-dose activity change, negative = inhibition, actives largely listed as inhibitors; note: % is set by controls: 0 for no effect and ±100 for the full control effect; nearly all actives have a fitted effect of over 55% in size
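ATXN2-luciferase reporter cells (luciferase flanked by upstream and downstream ATXN2 gene portions) were treated 24 h at 37 °C with compounds at up to 57 uM. SteadyGlo luminescence gave expression; GF-AFC fluorescence gave viability.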
TGFb SMAD3 inh – inhibitors of TGF-b signaling. HepG2 CAGA-GFP TGF-b/SMAD3 reporter, GFP fluorescence, 18 h; TGF-beta stimulated, 500 pg/mL final. Potency, µM (titrated, usually from 46.1 µM), for the others: top-dose activity, negative = inhibition, actives largely listed as inhibitors. hit rate 1.2% among 410,000; note: % is set by controls: 0 for no effect and ±100 for the full control effect; nearly all actives have a fitted effect of over 65% in size
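HEPG2 CAGA-GFP, 1000 cells/well; 2 h settle, 37 C; cpd via pin tool; TGF-b 500 pg/mL final; 18 h, 37 C; GFP imaging ex488/em500-530; %Activity normalised to -TGF-b and +DMSO controls; CRC fit, curve class.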
HepG2 viability – kills HepG2 cells in TGF-b inhibitor counter-screen. HepG2 CAGA-GFP viability, ATP luminescence, 18 h. AID 588856. Potency, µM (top dose mostly 46.1 µM), for the others: top-dose activity change, negative = cytotoxicity, most hits filed as cytotoxic. hit rate 0.76% among 410,000
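CellTiter-Glo luminescence gave cytotoxicity after 18 hours at 37 degrees C. The cells were HepG2 CAGA-GFP in 1% FBS DMEM, stimulated with 500 pg/mL TGF-beta after compound addition. %Activity was normalised to no-cell wells (complete cell-killing) and DMSO (no toxicity), and curves were fitted and classified.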
GLP1R ag – GLP-1 receptor (human) agonism; hit rate 0.007% among 380,000; Potency, µM (titrated, usually from 45.6 µM), inactives show top-dose activation, hits mostly activators; P43220; HEK293 GLP-1R CRE-luciferase, luminescence, 4-6 h; cells express a hypersensitive GLP-1R form; note: % of control where 0% means no effect
Target sequence (P43220 whole entry, looked up): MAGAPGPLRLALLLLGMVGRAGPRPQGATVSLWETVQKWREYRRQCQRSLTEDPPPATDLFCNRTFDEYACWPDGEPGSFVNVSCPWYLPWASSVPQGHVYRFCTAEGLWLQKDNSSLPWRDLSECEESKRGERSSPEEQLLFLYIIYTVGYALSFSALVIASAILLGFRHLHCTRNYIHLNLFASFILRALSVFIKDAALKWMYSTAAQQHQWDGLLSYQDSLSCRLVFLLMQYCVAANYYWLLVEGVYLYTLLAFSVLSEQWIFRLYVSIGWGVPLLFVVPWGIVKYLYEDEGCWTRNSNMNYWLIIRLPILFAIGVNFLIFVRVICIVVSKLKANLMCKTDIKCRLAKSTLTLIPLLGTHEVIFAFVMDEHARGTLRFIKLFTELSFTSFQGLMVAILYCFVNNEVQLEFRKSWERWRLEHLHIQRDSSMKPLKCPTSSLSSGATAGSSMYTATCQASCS
ATXN viability – reduces viability in counter-screen for ATXN expression inhibitors. S2 cells (HEK-293 line with an ATXN2-luciferase reporter) viability, CellTiter-Fluor protease fluorescence, 24 h. Potency, µM (titrated, usually from 56.7 µM), most hits filed as cytotoxic. hit rate 0.49% among 400,000. AID 651635; note: nearly all actives have a fitted effect of over 40% in size
GLP-1R inv ag – inverse agonists of human GLP-1 receptor. P43220. HEK293 GLP-1R CRE-luciferase, luminescence, 24 h; GLP-1R form is constitutively active. Potency, µM (highest dose often 38.3 µM), for inactives: at the top dose activity change, negative = inhibition, most hits filed as inhibitors. hit rate 1.6% among 410,000. AID 624417; note: % is set by controls: 0 for no effect and ±100 for the full control effect; nearly all actives have a fitted effect of over 55% in size
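Readout was luciferase luminescence, measured 12 min after detection reagent at room temperature. Beforehand, GLP-1R reporter HEK293 cells had sat 12 h, then received compounds for 24 hr at 37 deg C.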
Active calls of the source: *; i = inactive; ? = inconclusive; nt = not tested or not shown; ! = not confirmed by another sample. Rows were chosen to be rich in hits. Some 3.7% of all compounds tested hit in one or more screens of this group. Calls come from the whole dose curve; as a rule, active = well fitted curve in the direction sought with a large enough effect; inconclusive = small, poorly fitted or top-dose-only effect, or another doubt; inactive = no such curve, though single readings can be large; an effect the other way counts as inactive or inconclusive. Potency is the fitted concentration of half-maximal effect.

SMILES | ATXN2 expr inh | TGFb SMAD3 inh | HepG2 viability | GLP1R ag | ATXN viability | GLP-1R inv ag
CS(=O)(=O)c1ccc(-c2ccc3c(c2)CC(CNC(=O)C2(N4CCOCC4)CCCCC2)O3)cc1 (stereo not given) | nt | nt | nt | nt | i | nt
CCOc1ccc(-c2cc(C(=O)NCCCn3ccnc3)c3cc(Br)ccc3n2)cc1 | -18.0% | 14.1µM* | -92.1% | -5.4% | ? | ?
Cc1c2cnn(CC(=O)NCCc3ccccc3)c(=O)c2c(C)n1Cc1ccccc1Cl | nt | ? | -2.7% | nt | nt | -14.5%
CC(O)(c1cccc(F)c1)c1nc(-c2cccc(C(F)(F)F)c2)cs1 (stereo not given) | ? | ? | 15.8µM* | -2.2% | ? | ?
Cn1nc(C(F)(F)F)c(C(=O)Nc2ccc(F)cc2F)c1Sc1cccc(Cl)c1 | -9.6% | -1.8% | -19.6% | -10.4% | i | 12.6µM*
CC(C)(C)c1ccc(Cn2c(Cc3ccccc3)nc3ccccc32)cc1 | ? | 14.1µM* | 15.8µM* | nt | ? | ?
CC1(C)OC[C@@H]2O[C@@]3(C(=O)O)OC(C)(C)O[C@H]3[C@@H]2O1 | -1.4% | nt | nt | nt | i | nt
C=CC(=O)Nc1cccc(N(C)c2ccnc(Nc3ccc(N4CCN(C)CC4)cc3)n2)c1 | ? | 5.01µM* | 0.2% | -3.5% | 15.8µM* | -29.5%
CC(C)Cn1nc(C(=O)N2CCc3ccccc32)c2ccccc2c1=O | -12.2% | 0.3% | -22.0% | 1.9% | i | 11.2µM*
CCN1CCN(Cc2ccc(NC(=O)c3ccc(C)c(/C=C/c4cnc(Nc5cc(N6CCNCC6)nc(C)n5)cn4)c3)cc2C(F)(F)F)CC1 | 12.6µM*! | ? | 17.8µM* | -6.6% | i | ?
Cc1cc(-c2ccc(C)c(S(=O)(=O)N(Cc3cccs3)C(C)C)c2)on1 | nt | 0.0% | -24.0% | nt | nt | 12.6µM*
O=C(OCc1cn([C@H]2CN(CC3CCCCC3)[C@@H](c3ccc(Cl)cc3)C[C@@H]2O)nn1)c1ccccc1 | ? | 17.8µM* | 12.6µM* | -2.3% | nt | ?
O=C(Nc1ccc(Cl)c(Cl)c1)Nc1ccon1 | -8.5% | ? | -35.2% | 5.3% | i | 7.94µM*
OC(c1cccc(OCc2ccccc2)c1)c1nnc(-c2ccccc2)o1 (stereo not given) | -7.0% | ? | -4.2% | 3.0% | i | 10µM*
O=[N+]([O-])c1cccnc1S(=O)(=O)c1ccccc1 | -30.7% | 11.2µM* | 3.55µM* | -6.0% | ? | ?
CCOC(=O)N1CCN(C2=C(NS(=O)(=O)c3ccc(Br)cc3)C(=O)c3ccccc3C2=O)CC1 | nt | ? | -80.8% | -6.7% | ? | ?
Cc1ccc(Cn2nc(C)c(NC(=O)CSc3nc4c(c(C(F)(F)F)n3)CCc3ccccc3-4)c2C)cc1 | ? | 0.0% | 4.4% | -10.3% | nt | 2.9%
CCCCC(=O)NC(c1ccc(C(C)C)cc1)c1ccc2cccnc2c1O (stereo not given) | -82.0% | ? | -46.3% | -5.9% | i | ?
CCn1nc(-c2ccccc2)c(-c2ccccc2)c(C(=O)OCCOC)c1=O | nt | -15.3% | -12.8% | nt | nt | 14.9%
C#CC(C)(C)NS(=O)(=O)c1cc(-c2nnc(Nc3ccc(C)cc3)c3ccccc23)ccc1C | -8.2% | 12.6µM* | 8.2% | 1.7% | i | 9.5%
c1ccc2c(c1)CCN(c1nc3cc4c(cc3s1)OCCO4)C2 | -72.7% | -18.4% | -59.7% | -13.8% | i | 7.08µM*
Cc1cc2c(cc1C1(c3ccc(C(=O)O)cn3)CC1)C(C)(C)CCC2(C)C | 10.9% | nt | nt | nt | nt | nt
CN(c1nc2c(c(=O)n(C)c(=O)n2C)n1CC(=O)c1ccccc1)C1CCCCC1 | -2.7% | -2.2% | -16.3% | 18.2% | ? | 7.94µM*
COc1ccc(NC(=O)c2oc3ccccc3c2NC(=O)Cc2ccc(F)cc2)c(OC)c1 | -3.6% | 3.9% | -4.1% | -1.6% | i | 4.2%
Cc1sc2nnn(CC(=O)N3CCN(C(=O)c4ccco4)CC3)c(=O)c2c1C | 2.4% | -21.5% | 5.5% | 7.0% | i | ?

Screening data deposited in PubChem BioAssay by National Center for Advancing Translational Sciences (NCATS).
